# Assay results published in PubChem BioAssay (NCATS).
# Records with an inconclusive call do not appear. Where a call stands in place of a potency, no number is given. The source made the active and inactive calls. Unless noted, calls come from the whole dose curve; as a rule, active = well fitted curve in the direction sought with a large enough effect; inconclusive = small, poorly fitted or top-dose-only effect, or another doubt; inactive = no such curve, though single readings can be large; an effect the other way counts as inactive or inconclusive.
# What was measured:
# [1] = S16 Schwann cell PMP22 intronic element beta-lactamase assay (AID 624044; calls by dose curve; note: nearly all actives have a fitted effect of over 15% in size; note: potency is the fitted concentration of half-maximal effect); details: S16 rat Schwann cells, PMP22 element beta-lactamase FRET, 24 h; ratio activity, negative = inhibition: at 38.3 µM (top of the series)
# Outline: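 Rat S16 Schwann cells with beta-Lac driven by a PMP22 intronic element, compound-treated 24 h at 37 °C. LiveBLAzer FRET B/G read: 460 nm normalized to potassium clavulanate vs DMSO; 535 nm FRET as viability; concentration-effect curves classified.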
# DFO2036 = assay: qHTS profiling for inhibitors of Plasmodium falciparum proliferation (AID 504749); note: nearly all actives have a fitted effect of over 60% in size; note: potency is the fitted concentration of half-maximal effect; details: P. falciparum in erythrocytes, SYBR Green DNA, 72 h; series mostly up to 28.7 µM
# Outline: (§1)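 Three-day growth assay of blood-stage parasites in erythrocytes (0.3% parasitemia, 2.5% hematocrit) at 37 C, 5% CO2, quantified by SYBR Green DNA staining after overnight detergent lysis.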
# W2 = assay: as above; details: P. falciparum in erythrocytes, SYBR Green DNA, 72 h; series mostly up to 28.7 µM
# Outline: as §1
# [2] = target: Ubiquitin carboxyl-terminal hydrolase 1 (Homo sapiens) (UniProt O94782); assay: Inhibitors of USP1/UAF1: Pilot qHTS (AID 504865); note: nearly all actives have a fitted effect of over 35% in size; note: potency is the fitted concentration of half-maximal effect
# Ubiquitin carboxyl-terminal hydrolase 1 (Homo sapiens), sequence (O94782 whole entry, looked up): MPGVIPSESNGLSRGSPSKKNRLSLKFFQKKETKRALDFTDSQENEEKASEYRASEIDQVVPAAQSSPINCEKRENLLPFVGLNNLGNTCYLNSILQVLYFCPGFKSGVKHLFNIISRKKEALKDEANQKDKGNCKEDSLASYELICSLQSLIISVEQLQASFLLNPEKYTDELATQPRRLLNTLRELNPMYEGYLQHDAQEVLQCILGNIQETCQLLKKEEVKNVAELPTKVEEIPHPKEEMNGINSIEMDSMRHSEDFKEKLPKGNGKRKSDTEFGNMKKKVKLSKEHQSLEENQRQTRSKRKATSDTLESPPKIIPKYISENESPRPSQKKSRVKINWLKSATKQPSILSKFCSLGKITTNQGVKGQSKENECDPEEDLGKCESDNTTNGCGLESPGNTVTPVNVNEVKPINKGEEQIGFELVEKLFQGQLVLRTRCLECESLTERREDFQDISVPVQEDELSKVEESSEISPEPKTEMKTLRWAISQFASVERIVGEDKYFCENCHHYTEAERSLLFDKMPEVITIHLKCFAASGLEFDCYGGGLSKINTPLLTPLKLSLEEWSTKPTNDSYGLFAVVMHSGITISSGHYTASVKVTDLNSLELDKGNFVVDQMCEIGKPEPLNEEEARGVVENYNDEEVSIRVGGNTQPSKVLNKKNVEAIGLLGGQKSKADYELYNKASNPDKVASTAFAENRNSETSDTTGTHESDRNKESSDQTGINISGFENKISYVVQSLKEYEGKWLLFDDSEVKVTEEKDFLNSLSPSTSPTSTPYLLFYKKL
# Outline: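 USP1/UAF1 complex at 1 nM preincubated 15 min at room temperature with compound, then Ub-Rho substrate added at 150 nM final. Fluorescence (480/540 nm) read kinetically in 50 mM HEPES pH 7.8, 0.5 mM EDTA, 1 mM TCEP, 0.1 mg/ml BSA, 0.01% Tween-20.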
# [3] = target: Luciferin 4-monooxygenase (Photinus pyralis) (UniProt P08659); assay: Biochemical firefly luciferase enzyme assay for NPC (AID 624030); note: nearly all actives have a fitted effect of over 70% in size; note: potency is the fitted concentration of half-maximal effect
# Luciferin 4-monooxygenase (Photinus pyralis), sequence (P08659 whole entry, looked up): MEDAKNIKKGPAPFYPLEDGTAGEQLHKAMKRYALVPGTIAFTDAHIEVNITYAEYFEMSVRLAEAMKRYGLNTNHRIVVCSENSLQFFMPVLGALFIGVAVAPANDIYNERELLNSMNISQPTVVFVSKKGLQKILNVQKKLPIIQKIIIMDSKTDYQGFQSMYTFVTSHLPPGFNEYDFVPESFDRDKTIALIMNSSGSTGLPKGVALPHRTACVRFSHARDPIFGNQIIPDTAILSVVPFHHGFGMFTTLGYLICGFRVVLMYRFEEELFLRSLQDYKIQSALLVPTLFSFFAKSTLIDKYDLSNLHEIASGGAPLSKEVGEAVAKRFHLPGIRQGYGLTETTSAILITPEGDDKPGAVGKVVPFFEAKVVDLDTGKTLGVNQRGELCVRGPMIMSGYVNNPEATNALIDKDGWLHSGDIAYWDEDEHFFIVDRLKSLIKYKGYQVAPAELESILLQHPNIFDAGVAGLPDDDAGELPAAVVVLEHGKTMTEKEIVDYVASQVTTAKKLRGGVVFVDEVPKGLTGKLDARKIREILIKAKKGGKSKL
# Outline: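 Direct inhibition of firefly luciferase enzyme (10 nM final, 50 mM Tris Acetate) assessed by luminescence within 5 minutes. Percent activity scaled between DMSO and PTC124 positive control, with concentration-effect curves classified by fit quality and response.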
# [4] = S16 Schwann cell viability assay (CellTiter-Glo assay) (AID 624031);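 note: cellular ATP luminescence as a viability measure; nearly all actives have a fitted effect of over 70% in size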
# Outline: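 Native S16 rat Schwann cells in DMEM/10% FBS without phenol red were incubated overnight, then exposed to compounds for 24 h at 37 °C/5% CO2. Viability was read as ATP luminescence (CellTiter-Glo), normalized to no-cell wells and DMSO (0%).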
# [5] = target: Cytochrome P450 3A4 (Homo sapiens) (UniProt P08684); assay: qHTS Assay for Inhibitors and Substrates of Cytochrome P450 3A4 (AID 884); note: nearly all actives have a fitted effect of over 50% in size; note: potency is the fitted concentration of half-maximal effect
# Cytochrome P450 3A4 (Homo sapiens), sequence (P08684 whole entry, looked up): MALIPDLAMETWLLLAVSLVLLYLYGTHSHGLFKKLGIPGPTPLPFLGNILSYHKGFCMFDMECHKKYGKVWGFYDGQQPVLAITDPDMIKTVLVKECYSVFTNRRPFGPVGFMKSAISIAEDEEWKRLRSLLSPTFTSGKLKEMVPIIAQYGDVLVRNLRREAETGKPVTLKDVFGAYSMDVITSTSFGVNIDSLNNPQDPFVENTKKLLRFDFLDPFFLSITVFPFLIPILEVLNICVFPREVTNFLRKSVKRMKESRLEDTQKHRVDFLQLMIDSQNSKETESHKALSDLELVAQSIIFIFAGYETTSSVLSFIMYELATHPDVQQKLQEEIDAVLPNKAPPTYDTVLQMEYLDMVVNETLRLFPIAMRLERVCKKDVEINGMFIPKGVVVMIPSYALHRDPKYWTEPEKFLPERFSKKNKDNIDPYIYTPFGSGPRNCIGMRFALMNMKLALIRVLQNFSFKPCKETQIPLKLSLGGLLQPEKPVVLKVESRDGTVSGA
# Outline: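 20 nM human CYP3A4 with 25 uM Luciferin-PPXE (at KM) in 200 mM KPO4, preincubated 10 min with compound; NADPH regeneration started a 60 min RT reaction. Luciferin detected by luminescence, normalized to 57 uM ketoconazole as full inhibition.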
# [6] = Confirmation and Secondary Assay for Modulators of Hemoglobin Beta Chain Splicing at IVS2 654 locus (AID 910);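 note: HeLa cells stably carrying EGFP split by mutant beta-globin IVS2-654 intron; per-well total GFP intensity by laser scanning cytometry after 2-day treatment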
# Outline: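 Readout: per-well total peak green fluorescence (488 nm ex, 500–520 nm em) from objects 5–250 µm, reflecting correct splicing of an EGFP-654 reporter. Compounds were applied for 2 days at 37 °C to overnight-plated HeLa EGFP-654 cells; controls were DMSO and 500 nM IVS2-654 PNA.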
# [7] = Confirmation and Secondary Assay for Modulators of Hemoglobin Beta Chain Splicing at IVS2 705 locus (AID 930);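 note: HeLa cells stably expressing the EGFP-705 splicing reporter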
# Outline: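 HeLa cells stably carrying EGFP interrupted by mutant beta-globin IVS2-705 intron (CMV-driven) were seeded at 500 cells/well, treated next day with compound for 2 days at 37C; corrected splicing restores EGFP, read as total peak GFP intensity per well.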
# [8] = target: Cytochrome P450 3A4 (Homo sapiens) (UniProt P08684); assay: qHTS Assay for Activators of Cytochrome P450 3A4 (AID 885); note: nearly all actives have a fitted effect of over 65% in size
# Outline: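 20nM CYP3A4 + 25uM Luciferin-PPXE (=KM), 200mM KPO4; cpd 10 min RT; NADPH regen, 60 min RT; stop w/ detection buffer, 20 min; luminescence. Normalized to 57 uM ketoconazole.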
# [9] = qHTS for Inhibitors of Plasmodium falciparum (DD2) proliferation (AID 504314); note: potency is the fitted concentration of half-maximal effect
# Outline: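 Erythrocytes infected with P. falciparum (0.3% parasitemia, 2.5% hematocrit final) were incubated with compounds for 72 h at 37C, 5% CO2. Parasite DNA was detected by SYBR Green I fluorescence after saponin/Triton lysis, normalized to artemisinin (0.29 uM) and DMSO controls.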
# [10] = target: Mitogen-activated protein kinase 10 (Mus musculus) (UniProt Q61831); assay: JNK3 AlphaScreen Assay (AID 530; active = well fitted curve in either direction with a large enough effect, not every such curve was filed as active;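 note: kinase came from lysate of stimulated human HepG2 cells; signal reports phosphorylation of biotinylated GST-cJun 1-79 at Ser73 with 10 µM ATP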)
# Outline: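 Room-temperature AlphaScreen kinase assay; pre-activated HepG2 lysate as JNK3 source, biotin-GST-cJun(1-79) substrate, 10 uM ATP, compound 15 min preincubation.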
# [11] = target: DNA dC->dU-editing enzyme APOBEC-3G (Homo sapiens) (UniProt Q9HC16); assay: qHTS for inhibitors of Vif-A3G interactions: Validation (AID 588379)
# DNA dC->dU-editing enzyme APOBEC-3G (Homo sapiens), sequence (Q9HC16 whole entry, looked up): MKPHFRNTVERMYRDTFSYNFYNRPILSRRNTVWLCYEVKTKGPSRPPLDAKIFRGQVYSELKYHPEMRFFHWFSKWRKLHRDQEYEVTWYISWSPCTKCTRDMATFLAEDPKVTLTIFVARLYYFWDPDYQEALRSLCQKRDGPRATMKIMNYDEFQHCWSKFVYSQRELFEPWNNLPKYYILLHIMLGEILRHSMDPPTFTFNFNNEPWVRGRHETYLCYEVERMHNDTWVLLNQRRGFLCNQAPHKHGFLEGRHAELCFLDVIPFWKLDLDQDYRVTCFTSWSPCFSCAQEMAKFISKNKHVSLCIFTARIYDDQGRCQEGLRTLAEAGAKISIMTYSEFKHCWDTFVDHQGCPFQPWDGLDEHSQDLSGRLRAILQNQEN
# Outline: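 HeLa cells stably expressing Vif and A3G-eYFP, 700 cells/well, incubated overnight at 37 deg C, then exposed to compound overnight at 37 deg C. Inhibition of Vif-mediated degradation read as increased yellow fluorescence (Ex 488/Em 500-530) by laser-scanning cytometry.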
smiles,measurement,setting,value
COc1cc(/C=C2\CCC/C(=C\c3ccc(O)c(OC)c3)C2=O)ccc1O,Potency,[1],25.1 µM (active)
same,Potency,DFO2036,11.2 µM (active)
same,Potency,W2,9.53 µM (active)
CCCSS/C(CCO)=C(/C)N(C=O)Cc1cnc(C)nc1N,Potency,[2],inactive
same,Potency,[3],inactive
same,Potency,DFO2036,inactive
same,Potency,W2,inactive
C=C1C(n2cnc3c(=O)[nH]c(N)nc32)C[C@H](O)[C@H]1CO (stereo partly drawn),Potency,[3],inactive
same,Potency,[4],inactive
same,Potency,[1],inactive
CC(C)(C)NC[C@H](O)CSc1nc(-c2ccc(C(N)=O)s2)cs1,Potency,[4],inactive
same,Potency,[1],inactive
same,Potency,DFO2036,inactive
same,Potency,W2,inactive
CC1CCC(O)C/C1=C\C=C1/CCCC2(C)C1CCC2C(C)/C=C/C(C)C(C)C (stereo not drawn),Potency,DFO2036,inactive
Cc1c(C)c2c(c(C)c1O)CCC(C)(CCCC(C)CCCC(C)CCCC(C)C)O2 (stereo not drawn),Potency,[5],inactive
same,Potency,[6],inactive
same,Potency,[7],inactive
same,Potency,[3],inactive
same,Potency,[4],inactive
same,Potency,[1],inactive
same,Potency,W2,inactive
CC1(C)SC2[C@@H](N=CN3CCCCCC3)C(=O)N2[C@H]1C(=O)O (stereo partly drawn),Potency,[2],inactive
same,Potency,[3],inactive
same,Potency,[4],inactive
same,Potency,DFO2036,inactive
CCC(C(=O)C(C)C(O)C(C)CCc1ccc(C)c(O)c1C(=O)O)C1OC(CC)(C2CC[C@@](O)(CC)C(C)O2)CC1C (stereo partly drawn),Potency,[5],20 µM (active)
same,Potency,[6],inactive
same,Potency,[7],inactive
same,Potency,[3],inactive
same,Potency,[4],inactive
same,Potency,[1],6.3 µM (active)
same,Potency,W2,0.675 µM (active)
CC(C)C(=O)OCC(=O)[C@@]12OC(C3CCCCC3)O[C@@H]1CC1C3CCC4=CC(=O)C=C[C@]4(C)C3[C@@H](O)C[C@@]12C (stereo partly drawn),Potency,[3],inactive
same,Potency,[1],inactive
same,Potency,DFO2036,0.501 µM (active)
same,Potency,W2,0.239 µM (active)
Cn1cc(C(=O)[C@@H]2CCc3[nH]cnc3C2)c2ccccc21,Potency,[2],inactive
same,Potency,[3],inactive
same,Potency,[1],inactive
same,Potency,W2,inactive
CNC1=CN(O)C(c2ccccc2)=c2cc(Cl)ccc2=N1,Potency,[2],inactive
same,Potency,[3],inactive
same,Potency,[1],inactive
same,Potency,W2,1.2 µM (active)
CC1OC(OC2C(O)CC(OC3C(O)CC(OC4CCC5(C)C(CCC6C5CCC5(C)C(C7=CC(=O)OC7)CCC65O)C4)OC3C)OC2C)CC(O)C1O (stereo not drawn),Potency,[2],inactive
same,Potency,[3],inactive
same,Potency,[4],inactive
same,Potency,[1],inactive
same,Potency,DFO2036,inactive
CCN(CC)C(=O)[C@@]1(c2ccccc2)C[C@@H]1CN,Potency,[2],inactive
same,Potency,[3],inactive
same,Potency,DFO2036,inactive
Cc1cc2nc3c(=O)[nH]c(=O)nc-3n(CC(O)C(O)C(O)COP(=O)(O)O)c2cc1C (stereo not drawn),Potency,[2],31.6 µM (active)
same,Potency,[4],inactive
same,Potency,[1],inactive
CCC(=O)O[C@]1(C(=O)CCl)[C@@H](C)CC2C3C[C@H](F)C4=CC(=O)C=CC4(C)[C@@]3(F)C(O)CC21C (stereo partly drawn),Potency,[3],inactive
same,Potency,[1],inactive
same,Potency,W2,6.01 µM (active)
CC1(C)O[C@@H]2C[C@H]3[C@@H]4CCC5=CC(=O)C=C[C@]5(C)[C@H]4C(O)C[C@]3(C)[C@]2(C(=O)CO)O1 (stereo partly drawn),Potency,[2],inactive
same,Potency,[3],inactive
CC1CN(c2c(F)c(N)c3c(=O)c(C(=O)O)cn(C4CC4)c3c2F)CC(C)N1 (stereo not drawn),Potency,[2],inactive
same,Potency,[3],inactive
same,Potency,[4],inactive
same,Potency,[1],inactive
same,Potency,DFO2036,inactive
same,Potency,W2,inactive
CCOC(=O)C(CCc1ccccc1)NC(C)C(=O)N1Cc2cc(OC)c(OC)cc2CC1C(=O)O (stereo not drawn),Potency,[2],inactive
same,Potency,[4],inactive
same,Potency,[1],inactive
same,Potency,DFO2036,inactive
same,Potency,W2,5.36 µM (active)
C#C[C@]1(O)CC[C@H]2[C@H]3[C@H](CC[C@@]21C)C1=C(CC(=O)CC1)C[C@@H]3C,Potency,DFO2036,inactive
C/C=C1/NN(CCCN2CCN(c3cccc(Cl)c3)CC2)C(=O)N1CCOc1ccccc1,Potency,[3],inactive
same,Potency,[1],inactive
same,Potency,DFO2036,inactive
same,Potency,W2,5.36 µM (active)
COc1ccc(C(=O)/C(Br)=C/C(=O)O)cc1,Potency,[2],inactive
same,Potency,[3],inactive
same,Potency,[4],inactive
same,Potency,[1],inactive
Nc1nc2[nH]cc(CCc3ccc(C(=O)NC(CCC(=O)O)C(=O)O)cc3)c2c(=O)[nH]1 (stereo not drawn),Potency,[4],inactive
same,Potency,W2,0.0757 µM (active)
C[N+]12CCCC[C@@H]1CCC(=C(c1cccs1)c1cccs1)C2 (stereo partly drawn),Potency,[3],inactive
same,Potency,[4],inactive
same,Potency,[1],inactive
same,Potency,DFO2036,10 µM (active)
same,Potency,W2,13.5 µM (active)
CC1=C(c2ccc(NN=C(C#N)C#N)cc2)NNC(=O)C1,Potency,[3],14.4 µM (active)
same,Potency,[1],inactive
same,Potency,DFO2036,inactive
same,Potency,W2,inactive
COc1ccc(S(=O)(=O)N2c3ccc(Cl)cc3[C@](O)(c3ccccc3Cl)[C@@H]2C(=O)N2CCC[C@H]2C(N)=O)cc1OC,Potency,[8],inactive
same,Potency,[3],inactive
same,Potency,[4],inactive
same,Potency,[1],inactive
same,Potency,DFO2036,inactive
C[C@]12C=CC(=O)N[C@@H]1CC[C@@H]1C2CC[C@]2(C)C(C(=O)Nc3cc(C(F)(F)F)ccc3C(F)(F)F)CC[C@@H]12 (stereo partly drawn),Potency,[3],inactive
same,Potency,[1],inactive
same,Potency,DFO2036,inactive
same,Potency,W2,1.51 µM (active)
CC(=O)OC1C([N+]2(C)CCCCC2)C[C@H]2C3CC[C@H]4C[C@H](OC(C)=O)C([N+]5(C)CCCCC5)CC4(C)C3CCC12C (stereo partly drawn),Potency,[4],inactive
same,Potency,[1],inactive
same,Potency,DFO2036,inactive
CCN(CC)CCOCCOC(=O)C(CC)(CC)c1ccccc1 (tested in a mixture with another compound),Potency,W2,0.849 µM (active)
C[C@@H]1CC[C@H]2C(=O)N(Cc3ccc(Cl)cc3)C[C@H](O)CN2[C@@H]1c1ccc(Br)cc1,Potency,[9],1.69 µM (active)
Cc1cc(O)c2c(c1)OC1(C)CCC3C(C)(C)CCCC34COC2C14 (stereo not drawn),Potency,[3],inactive
same,Potency,W2,8.49 µM (active)
C/C(=C(/CCOC(=O)C(C)C)SS/C(CCOC(=O)C(C)C)=C(\C)N(C=O)Cc1cnc(C)nc1N)N(C=O)Cc1cnc(C)nc1N,Potency,[2],inactive
same,Potency,[3],inactive
same,Potency,[1],inactive
same,Potency,W2,inactive
Cc1cnc(NC(=O)C2C(=O)c3ccccc3S(=O)(=O)N2C)s1 (stereo not drawn),Potency,[4],inactive
same,Potency,[1],inactive
same,Potency,DFO2036,inactive
same,Potency,W2,inactive
CCOc1ccccc1O[C@@H](c1ccccc1)[C@@H]1CNCCO1,Potency,[10],inactive
same,Potency,[2],inactive
same,outcome,[11],inactive
same,Potency,[1],inactive
same,Potency,DFO2036,inactive
same,Potency,W2,2.69 µM (active)
O=C(O)C[CH2][Ge](=[O])[O][Ge](=[O])[CH2]CC(=O)O,Potency,[2],inactive
same,Potency,[4],inactive
same,Potency,[1],inactive
same,Potency,DFO2036,inactive
same,Potency,W2,inactive
C=C1CC[C@H](O)C/C1=C/C=C1\CCC[C@]2(C)[C@@H]([C@H](C)CCCC(C)(C)O)CC[C@@H]12,Potency,[3],inactive
C=C1N[C@]2(C(=O)COC(C)=O)[C@@H](C[C@H]3[C@@H]4CCC5=CC(=O)C=C[C@]5(C)[C@H]4[C@@H](O)C[C@@]32C)O1,Potency,[2],inactive
same,Potency,[4],inactive
same,Potency,W2,15.1 µM (active)
CNC1CCc2cc(OC)c(OC)c(OC)c2-c2ccc(OC)c(=O)cc21 (stereo not drawn),Potency,[3],inactive
same,Potency,[4],inactive
same,Potency,DFO2036,inactive
C=C1CC[C@H](O)C/C1=C/C=C1\CCC[C@]2(C)[C@@H]([C@H](C)CC[C@@H](O)C(C)(C)O)CC[C@@H]12,Potency,[3],inactive
same,Potency,[4],inactive
same,Potency,W2,12 µM (active)
CCC1OC(=O)C[C@H](O)C(C)[C@@H](O[C@@H]2OC(C)C(O)C(N(C)C)C2O)C(CCN2CC(C)CC(C)C2)CC(C)C(=O)/C=C/C(C)=C\[C@@H]1COC1OC(C)C(O)C(OC)C1OC (stereo partly drawn),Potency,[5],inactive
same,Potency,[6],inactive
same,Potency,[7],inactive
same,Potency,[2],inactive
same,Potency,[3],inactive
same,Potency,W2,1.07 µM (active)
